SMILES strings stand for the structures. Screen size: about 69,000 compounds; about 8,600 (12%) showed an effect of 50% or more. The list comes from a sample in which strong results are over-represented; it also holds similar structures and randomly drawn compounds.

The test relates to Plasmodium berghei. Kind of test: Screen against P. berghei liver stage (PbLuc), transformed with Luciferase, at 10uM. The test is classed as functional, HepG2. As to conditions: tested at 10 uM.
On to `O=C(NCc1ccco1)N1CCOC(c2ccccc2Cl)C1` (stereo unspecified), for which the INHIBITION was 8.12%. For `CC(C)c1nc(C2CCCN(C(=O)CCCn3ccnc3)C2)no1` (stereo unspecified), the INHIBITION is -19.4%.

As to `CCCN1CCCC1Cn1nc(C)cc1C` (stereo unspecified), the INHIBITION is reported as 34.35%. To `O=S(=O)(c1cncc(F)c1)N1CCSC2(CCCCC2)C1` belongs 28.5%; to `O=C(NC1CCCCC1)N1CCC(n2cc(-c3ccccn3)nn2)CC1`, 83.5%. Then `COCCn1c(CN2CCCCO2)cnc1S(=O)(=O)CC1CCCCC1`, with -2.13%; and `Cc1ccc(C(CNCc2ccc(C#N)cc2)N2CCOCC2)s1` (stereo unspecified), with 69.7%; and `CCn1ncc2c(C(F)F)cc(-c3ccn(C)n3)nc21`, with 8.05%. In the case of `CC1(C)CN(C(=O)Nc2cc(C(F)(F)F)c[nH]c2=O)CCO1`, the INHIBITION is 4.97%.

For `CN(CC(C)(C)O)C1CCCN(Cc2noc(C3CC3)n2)C1` (stereo unspecified), the INHIBITION is reported as 25.1%. Then `O=C(NCCN1C(=O)c2ccccc2C1=O)c1scnc1Cl`, with 19.4%; and `Cn1ccc2ccc(C(=O)NC3CCOC(C)(C)C3)cc21` (stereo unspecified), with 11.7%; and `CSCc1cccc(S(=O)(=O)N2CCCCC2)c1`, with 37.5%.

For the compound `Cc1cc(NC(=O)CN2CCC(N(C)Cc3ncc(C)o3)C2)n(C)n1` (stereo unspecified), the INHIBITION is -29.9%. As for `Cn1ccc2cc(C(=O)NC3CCS(=O)(=O)C3)ccc21` (stereo unspecified), the INHIBITION is on record as -42.5%. With `O=C([C@H]1CCCO1)N1CCCC2(CCN(Cc3ccncc3)C2=O)C1` (stereo partly specified), the INHIBITION was 10.3%. Then `CC(C)CC1SCC(=O)Nc2c1cnn2-c1ccccc1F` (stereo unspecified), with 13%. In the case of `O=C(NCCc1cc(N2CCOCC2)nc(N2CCCC2)n1)C1CC1`, the INHIBITION worked out at 15.548%. Turning to `CCCS(=O)(=O)N1CCN(c2ccc3nnc(CC)n3n2)CC1`, the INHIBITION is listed as -37.2%.

As for `CCCOc1ccc2c(c1)OCC(C(=O)NC(C)Cn1ccnc1)=C2` (stereo unspecified), the INHIBITION was found to be 51%. On to `Cc1oc(C(=O)O)cc1S(=O)(=O)Nc1cc(Br)ccc1Cl`, for which the INHIBITION is reported as 38.8%. `CC(C)CS(=O)(=O)CC(=O)N1CCCC1c1noc(C2CC2)n1` (stereo unspecified): the INHIBITION stood at 29%. To `Cn1cccc1C(=O)N1C[C@@H](OCc2ccncc2)[C@@H]2OCCC[C@@H]21` belongs 42.5%. With `CC[C@H](C)[C@H](NC(=O)c1cccc(-n2cnnn2)c1)C(=O)OC`, the INHIBITION is on record as 30.5%. To `COCCN(Cc1noc(-c2ccc(OC)cc2)n1)C1CC1` belongs 15.5%; to `CN(C)C(CNC(=O)OCC(F)(F)F)c1ccsc1` (stereo unspecified), 44.3%; to `O=C(Nc1cnc2n1CCCC2)C1CCNCC1`, 18.7%. In the case of `COCCOCC(=O)N1C[C@@H]2CC[C@H]1CN(C1Cc3ccccc3C1)C2`, the INHIBITION is recorded as -62.1%.

`CN1CCc2c(C#N)c(NCc3cccnc3)n3cnnc3c2C1`: the INHIBITION is recorded as 53.2%.

Take `O=C(c1ccc(S(=O)(=O)NCCc2ccccn2)cc1)N1CCCC1`: the INHIBITION was determined as 30.3%. As to `Nc1ccnc(N2CCCC(CO)(Cc3cccc(Cl)c3)C2)n1` (stereo unspecified), the INHIBITION stood at 44.9%. In the case of `O=C(CO)N1C[C@@H]2CC[C@H]1CN(C1Cc3ccccc3C1)C2`, the INHIBITION is on record as 25.4%. As for `N#CCSCCCN1CCC(C(=O)N2CCCCCC2)CC1`, the INHIBITION is on record as 51.8%.

For `CC(=O)N1CC[C@H]2OCC[C@@]2(C(=O)NCc2cnc(C)cn2)C1`, the INHIBITION turned out to be 42.1%. `CC(C)N1CCC(c2cnc(-c3cn[nH]c3)cn2)CC1`: the INHIBITION was 20.5535%.

Regarding `CN1CCC(NC(=O)Cc2csc(C(C)(C)C)n2)CC1`, the INHIBITION was 47.2%.

On to `CCN(CC)C(=O)CNC(=O)N1CCC(c2ccccc2)C1` (stereo unspecified), for which the INHIBITION came out at 43.7%. In the case of `COc1ccccc1CN(C)c1nccc(-c2cn(C)nc2C)n1`, the INHIBITION is recorded as 82.3%. Then `O=C1CN(c2ccc(CNC(=O)NCC3CCOC3)cc2)CCN1` (stereo unspecified), with 0.411%. Take `COC(=O)[C@@H]1Cc2[nH]cnc2CN1Cc1cc2ccccc2o1`: the INHIBITION worked out at 56.8%.

As for `Cc1cc(C)c(CNC(=O)N2CCN(c3ccncc3)CC2)c(=O)[nH]1`, the INHIBITION came out at -21.45%.

As to `Cc1nn(C(C)C)c(C)c1NC(=O)c1cccnc1`, the INHIBITION is reported as 7.18%. In the case of `COc1ccc(CNCc2cc(Br)c3c(c2)OCO3)cc1`, the INHIBITION was found to be 74.7%. To `Cc1ccc(-c2nnc(CN3CCCCC3Cn3cncn3)o2)cc1` (stereo unspecified) belongs -29.8%. As to `COc1cc(NC2CCCN(c3ncccc3C#N)C2)cc(OC)c1` (stereo unspecified), the INHIBITION is 42.1%.

`Cc1nc(COc2ccc(CNCCn3cccn3)cc2)cs1`: the INHIBITION turned out to be 88.5%. For `Cc1noc(C2CCC3(CCN(C(=O)C4CCOCC4)CC3)O2)n1` (stereo unspecified), the INHIBITION is recorded as 32.2%. On to `CCc1nc(CN2CCCN(C(=O)c3c(C)noc3C)CC2)cs1`, for which the INHIBITION is listed as 28.7%. Then `NC(=O)C(NC(=O)c1cc(Cl)c[nH]1)c1ccccc1` (stereo unspecified), with 52.8%. On to `Cc1ccc(N2CC[C@H]3OCC[C@@]3(C(=O)NC(C)C)C2)nn1`, for which the INHIBITION was 35.1%. On to `N#CCSCCCN1CCCC(C(=O)N2CCCCCC2)C1` (stereo unspecified), for which the INHIBITION is 35.5%.

As to `CCC(C(=O)Nc1ccc2nc(C)oc2c1)N1CCCC1=O` (stereo unspecified), the INHIBITION amounted to 71.2%.

Turning to `Cc1nc[nH]c1CNC1CC(=O)N(CCc2cccc(Cl)c2)C1` (stereo unspecified), the INHIBITION turned out to be 53.9%. Then `Cc1cnc(CNC(=O)CCCn2cnc3ccccc3c2=O)cn1`, with 34.6%; and `Cc1nn(C)cc1-c1ccnc(N(C)Cc2ccon2)n1`, with 49.6%. As to `O=C(c1cc2c(F)cccc2[nH]1)N1CCCCC1Cn1cccn1` (stereo unspecified), the INHIBITION is -4.94%. To `Nc1cc(N2CCCC(CO)(Cc3ccccc3F)C2)nc(N)n1` (stereo unspecified) belongs 75.1%. To `Cc1cn2c(n1)CCC(NC(=O)c1cncnc1C)C2` (stereo unspecified) belongs -0.219%; to `CCc1c(C)nn(CCN2CC3(CCOC3)CCC2=O)c1C` (stereo unspecified), 44.3%; to `COc1ccc(CC(=O)N2Cc3nccn3CC(CN(C)C)C2)cc1` (stereo unspecified), 6.72%.

Turning to `COc1ccccc1CNC(=O)Cn1nc(-c2ccc(F)cc2)oc1=O`, the INHIBITION is -16.1%.

Turning to `O=C(Nc1ccc(Cn2cccn2)cc1)N1CCC(CO)CC1`, the INHIBITION came out at 57.8%. Then `CC(C)c1nc(C2CCCN(C(=O)CCn3cncn3)C2)no1` (stereo unspecified), with 31.2%. In the case of `Fc1cc(CN2CCCC2Cn2cncn2)c2ncccc2c1` (stereo unspecified), the INHIBITION is listed as 11.8%. Consider `O=C(CN1CCOCC1)N1CCN(C2CCc3ccc(F)cc32)CC1` (stereo unspecified), for which the INHIBITION was 54.4%. Take `NC(CC1CCCCC1)c1ccccc1` (stereo unspecified): the INHIBITION was 5.15%. For `Nc1cc(N2CCCC(Cc3ccc(F)cc3F)(C(=O)O)C2)ncn1` (stereo unspecified), the INHIBITION worked out at 34.4%. Then `O=C(NC1CC1)c1cc(C2CCCN(Cc3ccccn3)C2)no1` (stereo unspecified), with -8.12%.

On to `CCCNC(=O)CN1CCCC1c1nc(Cc2ccc(F)cc2)no1` (stereo unspecified), for which the INHIBITION turned out to be 47.4%. To `N#Cc1cc(Cl)ccc1N1CCOC(C(N)=O)C1` (stereo unspecified) belongs 32.5%. `Cc1cnn(CCNCc2nc(COc3ccc(F)cc3)no2)c1`: the INHIBITION was 19.3%. To `CCCc1noc(CCC(=O)N2CCCC(c3ccn[nH]3)C2)n1` (stereo unspecified) belongs 16.8%; to `CO[C@H]1CCN(Cc2c(C)noc2C)[C@@H]2CN(Cc3cccnc3)C[C@H]12`, 28.5%. To `CC(C)N1C(=O)CC(N2CCN(c3ccc(F)cc3)CC2)C1=O` (stereo unspecified) belongs 14.3%; to `CCc1nc(CN2CCN(C(=O)N3CCCCC3)CC2)cs1`, -2.53%; to `Cc1cccc(C)c1Oc1ncccc1CNC(=O)C1COC(=O)N1` (stereo unspecified), 53.8%. On to `CN1CCc2c(C#N)c(NCc3ccncc3)n3cnnc3c2C1`, for which the INHIBITION was 10.1%. Turning to `Cc1noc(C)c1CCC(=O)N1CCCN(CC(N)=O)CC1`, the INHIBITION was 37.95%. As for `Cc1ccc(Cn2c(=O)[nH]c3cccnc3c2=O)cc1`, the INHIBITION was -5.64%.

On to `CCN(c1cc(C)cc(C)c1)S(=O)(=O)c1cc(C(=O)O)cs1`, for which the INHIBITION is given as 42.9%. Then `Cc1ccsc1CN(C)C(=O)Cn1nc(-c2ccc(F)cc2)oc1=O`, with 22.1%; and `C=C/C=c1\c(=C/C)oc2c(NCc3ccccc3)nc(CC)nc12`, with 22.5%. Then `CC(C)(O)CCc1ccc(C(=O)N2CCN(CC3CCCC3)CC2)cc1`, with 26.6%; and `CCC(C(=O)N1CCCSCC1)N1CCCC1=O` (stereo unspecified), with 21.5%. Then `COc1ccc(OCCCNCCn2cccn2)cc1`, with 64.7%; and `COCCn1ccc2c(C(=O)NC3CN4CCC3CC4)cccc21` (stereo unspecified), with 63.8%.

Regarding `Cc1csc2c(C3CCCN(C(=O)CCn4ccnc4)C3)nc(C)n12` (stereo unspecified), the INHIBITION stood at 57.3%.

For the compound `O=C(CN1CCCC1c1nc(Cc2ccc(F)cc2)no1)NC1CC1` (stereo unspecified), the INHIBITION amounted to 62%. To `Cc1ncc(CNC2CC(=O)N(CCc3cccc(Cl)c3)C2)n1C` (stereo unspecified) belongs 60.5%; to `CO[C@@H]1CC[C@H]2[C@H]1OCCN2Cc1ccc(F)c(F)c1`, -8.28%.

As to `CC(C)(C)S(=O)(=O)c1ccc(N2CCC(n3ccnc3)CC2)cn1`, the INHIBITION is 34.5%.

For `Cc1nc(N2CCOCC2)sc1C(=O)NCC(C)(C)N1CCCCC1`, the INHIBITION was -4.87%. To `CNc1nc(C(=O)N2CCN(c3ccc(Cl)c(Cl)c3)CC2)cs1` belongs 86.6%; to `O=C(NCC(F)F)c1ccc(S(=O)(=O)NCCc2c[nH]cn2)cc1`, 10.4%. For the compound `CCNc1nc2cn(-c3ccc(OC(F)(F)F)cc3)c(=O)c-2c[nH]1`, the INHIBITION is reported as 45.6%.

Take `CCNC(=O)N1CCC(n2ccc(C(F)(F)F)n2)CC1`: the INHIBITION is 40.6%. To `Cc1ccc(C)c(-c2csc(N)c2C#N)c1` belongs 64.7%; to `CC(=O)N1CCSCC1c1ccc(C)o1` (stereo unspecified), -13.8%; to `CS(=O)(=O)N1CCN(C(=O)c2cnn3c2OCCC3)CC1`, 31.6%. Then `CC(C)OCc1nn(C)c2c1CN(Cc1cccs1)CC2`, with 35.8%; and `CC[S+](CC)[c-]1c(=O)[nH]c(=O)n(CCc2ccc(F)cc2)c1=O`, with -17.6%.

Turning to `CCCOc1ccc2c(c1)OCC(C(=O)NC(C)Cn1cccn1)=C2` (stereo unspecified), the INHIBITION worked out at 30.9%. Then `O=C(c1ccccc1)N1CCOC2(CCN(Cc3cccs3)CC2)C1`, with -11%. Then `O=C(NCC(O)Cc1ccccc1)c1ccc2[nH]c(=O)[nH]c2c1` (stereo unspecified), with 43.9%. To `CCOc1ccc2c(c1)C=C(C(=O)NC(C)Cn1cccn1)CO2` (stereo unspecified) belongs 2.91%.

In the case of `CCn1ncc(CN2CCc3c(nc(-c4cccnc4)[nH]c3=O)C2)c1C`, the INHIBITION worked out at 23.3%. Then `Cc1cccc(N2CCN(C(=O)CC3(O)CCCC3)C(C)C2)n1` (stereo unspecified), with -24.2%; and `CCOCCOC(C)C(=O)Nc1ccc2ccn(CC(=O)NC)c2c1` (stereo unspecified), with 13.9%. As for `CN1CCc2onc(CNc3ncccn3)c2C1`, the INHIBITION worked out at 19.5%. To `Cc1cc(=O)n2nc(Oc3cccc(C(N)=O)c3)sc2n1` belongs 3.84%; to `Cc1noc(C)c1CC(=O)N1CCCN(Cc2cscn2)CC1`, 57.4%.

For the origin of these results see ChEMBL document CHEMBL4513216, “Probing the Open Global Health Chemical Diversity Library for Multistage-Active Starting Points for Next-Generation Antimalarials” (ACS Infect Dis, 2020).
